Records with an inconclusive call do not appear. Where a call stands in place of a potency, no number is given. The source made the active and inactive calls. Unless noted, calls follow the shape of the dose curve; as a rule, active = well fitted curve in the direction sought with a large enough effect; inconclusive = small, poorly fitted or top-dose-only effect, or another doubt; inactive = no such curve, though single readings can be large; an effect the other way counts as inactive or inconclusive.
How the values were obtained:
[1] = qHTS for Inhibitors of the Functional Ribonucleoprotein Complex (vRNP) of Lassa (LASV) Arenavirus: LASV Primary Screen - GLuc reporter signal (AID 1347082; calls by dose curve; tested in HEK293 reporter line; also: nearly all actives have a fitted effect of over 60% in size; also: potency is read from the fitted curve at half-maximal effect)
[2] = qHTS for Inhibitors of the Functional Ribonucleoprotein Complex (vRNP) of Lassa (LASV) Arenavirus: Viability assay - alamar blue signal for LASV Primary Screen (AID 1347083; calls by dose curve; tested in HEK293 reporter line; also: nearly all actives have a fitted effect of over 80% in size; also: potency is read from the fitted curve at half-maximal effect)
[3] = qHTS for Inhibitors of the Functional Ribonucleoprotein Complex (vRNP) of Lymphocytic Choriomeningitis Arenaviruses (LCMV): Viability assay - alamar blue signal for LCMV Primary Screen (AID 1347085; calls by dose curve; tested in HEK293 reporter line; also: nearly all actives have a fitted effect of over 80% in size; also: potency is read from the fitted curve at half-maximal effect)
[4] = target: Nucleoprotein (Lymphocytic choriomeningitis virus (strain Armstrong)) (UniProt P09992); assay: qHTS for Inhibitors of the Functional Ribonucleoprotein Complex (vRNP) of Lymphocytic Choriomeningitis Arenaviruses (LCMV): LCMV Primary Screen - GLuc reporter signal (AID 1347086; calls by dose curve; also: nearly all actives have a fitted effect of over 70% in size; also: potency is read from the fitted curve at half-maximal effect)
[5] = qHTS of pediatric cancer cell lines to identify multiple opportunities for drug repurposing: Primary screen for SJ-GBM2 cells (AID 1347091); also: potency is read from the fitted curve at half-maximal effect
How it was run: (§1)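 Viability measured as metabolically active cells via CellTiter-Glo luminescence following 48 hours of compound exposure, 11-point dilutions in confirmatory testing. 500-1,000 cells/well plated 5 hours before dosing; controls were DMSO and 2.3 µM bortezomib.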

[6] = qHTS of pediatric cancer cell lines to identify multiple opportunities for drug repurposing: Primary screen for SK-N-MC cells (AID 1347093); also: potency is read from the fitted curve at half-maximal effect
How it was run: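 Metabolically active cells were quantified by ATP-dependent luminescence (CellTiter-Glo, 15 min at room temperature) following 48 h treatment. Cells had been plated at 500-1,000 per well and settled for 5 h beforehand.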

[7] = qHTS of pediatric cancer cell lines to identify multiple opportunities for drug repurposing: Primary screen for DAOY cells (AID 1347090); also: nearly all actives have a fitted effect of over 55% in size; also: potency is read from the fitted curve at half-maximal effect
How it was run: as §1

[8] = qHTS of pediatric cancer cell lines to identify multiple opportunities for drug repurposing: Primary screen for A673 cells (AID 1347092); also: nearly all actives have a fitted effect of over 45% in size; also: potency is read from the fitted curve at half-maximal effect
How it was run: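 Cells are plated, rested 5 h, dosed by pintool, incubated 48 h, then lysed with CellTiter-Glo and read by luminescence. DMSO is the neutral control; bortezomib at 2.3 uM final is the positive control.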

[9] = qHTS of pediatric cancer cell lines to identify multiple opportunities for drug repurposing: Primary screen for TC32 cells (AID 1347089); also: nearly all actives have a fitted effect of over 60% in size
How it was run: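 Measured quantity: luminescence from CellTiter-Glo, reflecting metabolically active TC32 cells following 48 h of compound. Curves came straight from multi-point titrations, with 8 or 11 points in primary and 11 in confirmatory screening.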

Chain of Nucleoprotein (Lymphocytic choriomeningitis virus (strain Armstrong)) (P09992 whole entry, looked up): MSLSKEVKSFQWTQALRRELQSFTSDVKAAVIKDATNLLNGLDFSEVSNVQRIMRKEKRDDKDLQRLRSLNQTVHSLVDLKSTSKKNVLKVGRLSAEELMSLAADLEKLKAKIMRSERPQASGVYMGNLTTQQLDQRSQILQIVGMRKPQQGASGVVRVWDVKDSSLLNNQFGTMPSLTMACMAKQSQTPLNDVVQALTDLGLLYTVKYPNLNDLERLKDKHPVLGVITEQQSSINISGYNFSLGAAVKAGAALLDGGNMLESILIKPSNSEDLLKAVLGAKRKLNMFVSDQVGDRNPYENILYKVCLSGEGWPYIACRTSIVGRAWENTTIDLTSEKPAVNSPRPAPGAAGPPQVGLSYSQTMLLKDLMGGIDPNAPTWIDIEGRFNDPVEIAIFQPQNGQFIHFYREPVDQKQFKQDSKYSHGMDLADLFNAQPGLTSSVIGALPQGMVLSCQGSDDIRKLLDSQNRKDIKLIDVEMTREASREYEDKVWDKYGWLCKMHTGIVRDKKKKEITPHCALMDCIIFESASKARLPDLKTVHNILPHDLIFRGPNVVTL

Compound | Potency [1] | Potency [2] | Potency [3] | Potency [4] | Potency [5] | Potency [6] | Potency [7] | Potency [8] | Potency [9]
COC1CC(=C(c2cccs2)c2cccs2)C[N+](C)(C)C1 (stereo not given) | inactive | inactive | inactive | inactive | inactive | inactive | – | – | –
CC(C)c1c(CN(C)C(C)Cc2ccccc2)n(C)n(-c2ccccc2)c1=O (stereo not given) | inactive | inactive | inactive | inactive | – | inactive | inactive | inactive | –
c1ccc2c(c1)sc1ccccc12 | inactive | inactive | inactive | inactive | inactive | inactive | – | inactive | –
CCCC(=O)O[C@]1(C(=O)CO)CC[C@H]2[C@@H]3CCC4=CC(=O)CC[C@]4(C)[C@H]3[C@@H](O)C[C@@]21C | inactive | inactive | – | inactive | – | – | – | – | –
ClCCN1CCCC1 | inactive | inactive | inactive | inactive | inactive | inactive | inactive | inactive | –
CC(=O)OCC1=C(C(=O)O)N2C(=O)[C@@H](N)[C@H]2SC1 | inactive | inactive | inactive | inactive | inactive | inactive | – | inactive | –
CCCN(CCC)C(=O)Cc1c(-c2ccc(Cl)cc2)nc2ccc(Cl)cn12 | inactive | inactive | inactive | inactive | – | 16.8 µM (active) | – | – | –
Clc1ccccc1N1CCNCC1 | inactive | inactive | inactive | inactive | inactive | inactive | inactive | inactive | –
CC1(C)C(C=C(Cl)Cl)C1C(=O)OC(C#N)c1cccc(Oc2ccccc2)c1 (stereo not given) | inactive | inactive | inactive | inactive | inactive | inactive | inactive | inactive | –
CCN[C@@H](C)Cc1ccccc1 | inactive | inactive | inactive | inactive | inactive | inactive | inactive | inactive | –
C[C@]12CCC(=O)C=C1CC[C@@H]1[C@@H]2CC[C@]2(C)C(=O)CC[C@@H]12 | inactive | inactive | inactive | inactive | inactive | inactive | inactive | inactive | –
CCCc1ccc(OCC(=O)N2CCN(C(=O)COc3ccc(CCC)cc3OC)CC2)c(OC)c1 | – | – | inactive | inactive | – | – | – | – | –
Nc1nc(Cl)nc2c1ncn2[C@H]1C[C@H](O)[C@@H](CO)O1 | inactive | – | 8.63 µM (active) | – | – | – | – | – | –
CCCCOC(=O)c1ccc(N)cc1 | inactive | – | inactive | inactive | – | – | – | – | –
COc1cc(NS(C)(=O)=O)ccc1Nc1c2ccccc2nc2ccccc12 | – | 2.51 µM (active) | – | 5.62 µM (active) | – | – | – | – | –
Nc1cc(C(Cl)=C(Cl)Cl)c(S(N)(=O)=O)cc1S(N)(=O)=O | inactive | inactive | – | inactive | – | – | – | – | –
CC(=O)OC[C@H]1O[C@@H](n2ncc(=O)[nH]c2=O)[C@H](OC(C)=O)[C@@H]1OC(C)=O | – | – | inactive | inactive | – | – | – | – | –
O=C1CN(/N=C/c2ccc([N+](=O)[O-])o2)C(=O)N1 | inactive | inactive | – | inactive | – | – | – | – | –
CC(C=CC1=C(C)CCCC1(C)C)=CC=CC(C)=CC(=O)O | inactive | – | 0.544 µM (active) | inactive | – | – | – | – | –
C[C@](O)(CS(=O)(=O)c1ccc(F)cc1)C(=O)Nc1ccc(C#N)c(C(F)(F)F)c1 | – | – | inactive | inactive | 3.72 µM (active) | 0.469 µM (active) | 0.743 µM (active) | 2.96 µM (active) | inactive
CCN(CC)C(=O)[C@@H]1C=C2c3cccc4[nH]cc(c34)C[C@H]2N(C)C1 | inactive | – | inactive | inactive | inactive | – | inactive | 56.6 µM (active) | inactive
COc1cc(C(=O)NS(=O)(=O)c2ccccc2C)ccc1Cc1cn(C)c2ccc(NC(=O)OC3CCCC3)cc12 | inactive | inactive | – | inactive | – | – | – | – | –
CC(=O)N1CCN(c2ccc(OC[C@H]3CO[C@](Cn4ccnc4)(c4ccc(Cl)cc4Cl)O3)cc2)CC1 | – | inactive | inactive | inactive | – | – | – | – | –
CC(Cc1ccccc1)N(C)Cc1ccco1 (stereo not given) | inactive | inactive | – | – | inactive | inactive | inactive | inactive | inactive
O=C(Nc1cccc2c(=O)cc(-c3nn[nH]n3)oc12)c1ccc(OCCCCc2ccccc2)cc1 | – | 30.6 µM (active) | – | – | – | – | – | – | –
C[C@]12CC[C@H]3[C@@H](CC[C@@]45O[C@H]4C(O)=C(C#N)C[C@]35C)[C@H]1CC[C@H]2O | inactive | inactive | – | – | inactive | 3.32 µM (active) | – | 18.7 µM (active) | –
CN(C)c1ccc2nc3ccc(=[N+](C)C)cc-3sc2c1 | 9.68 µM (active) | – | 24.3 µM (active) | 6.85 µM (active) | – | – | – | – | –
Cc1ccccc1C(=O)Nc1ccc(C(=O)N2CCCC(N(C)C)c3ccccc32)cc1 (stereo not given) | inactive | – | – | inactive | – | – | – | – | –
Nc1ncn([C@H]2C[C@H](O)[C@@H](CO)O2)c(=O)n1 | inactive | – | – | inactive | – | – | – | – | –

— PubChem BioAssay (NCATS)
